The values below come from PubChem BioAssay.

Calls of active or inactive are those of the source.

Test [1] can be described thus: A549 cell viability effects, profiling panel, calcein-AM fluorescence, 48 h, basal (AID 1162). The settings on record: higher = more signal.
The nature of test [2]: adipocyte viability effects, profiling panel, cell-based, 3T3-L1 adipocytes, calcein-AM fluorescence, 48 h, basal (AID 1163). To be noted: 3T3-L1 adipocytes viability, higher = more signal.
Test [3] can be described thus: HepG2 cell viability effects, profiling panel, calcein-AM fluorescence, 48 h, basal (AID 1164). The settings on record: higher = more signal.
Test [4] can be described thus: MM1S cell viability effects, profiling panel, calcein-AM fluorescence, 48 h, basal (AID 1165).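 Also: viability of MM1S multiple myeloma cells under basal unstimulated conditions.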 The settings on record: higher = more signal.
Test [5] is described as follows: basal RPMI8226 viability, no added stimulus, profiling panel, cell-based, calcein-AM fluorescence, 48 h, PK04 Diversity Set (AID 1166).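 Also: cells grown under basal conditions without added stimulus.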 The settings on record: RPMI8226 myeloma viability, higher = more signal.
The nature of test [6]: basal HepG2 mitochondrial membrane potential changes, profiling panel, cell-based, JC-1 fluorescence, 24 h, 100 nL compound (AID 1167). The settings on record: higher = more signal.
Test [7] in a line: basal 3T3-L1 adipocyte mitochondrial potential changes, profiling panel, cell-based, JC-1 fluorescence, 3T3-L1 adipocytes, 24 h, 100 nL compound (AID 1168). To be noted: JC-1 mitochondrial fluorescence, higher = more signal, called active from +8 up or from −8 down.
Test [8] in a line: basal RPMI8226 mitochondrial membrane potential changes, profiling panel, cell-based, JC-1 fluorescence, 24 h, 100 nL compound (AID 1169). The settings on record: RPMI8226 myeloma, JC-1 mitochondrial potential fluorescence, higher = more signal.
Test [9] is described as follows: basal MM1S mitochondrial membrane potential changes, profiling panel, cell-based, JC-1 fluorescence, 24 h, 100 nL compound (AID 1170). To be noted: higher = more signal.
Test [10] in a line: A549 lung cancer cell viability effects, profiling panel, resazurin fluorescence, 24 h, PK04 Diversity Set (AID 1171). To be noted: higher = more signal, called active from +8 up or from −8 down. In general terms: Alamar Blue is a resazurin reagent that responds to reducing activity.
Also: test concentration not given here.

On to `COC(=O)[C@@]1(Cc2ccc(F)cc2)[C@H]2c3cc(C(=O)N4CCCC4)n(Cc4ccccn4)c3C[C@H]2CN1C(=O)c1ccccc1`, for which the z-score in test [1] was -0.94; in [2] it was -0.0559; in test [3], -0.347; in [4], -0.333; in test [5] it was -2; in [6], 1.51. The z-score is -0.474 (inactive) in [7], -0.116 in [8], -1.65 in test [9] and -1.75 (inactive) in test [10].
With `COCC(=C=CC[C@H](O)c1ccccc1OCCO)C[C@H](O)COCc1ccccc1`, the z-score was 0.428 in test [1]; 0.152 in test [2]; 0.024 in [3]; -2.02 in [4]; -0.311 in test [5]; 1.37 in test [6]. Besides, the z-score in test [7] is -0.437 (inactive); in test [8], -0.138; in [9] it was -0.382; in test [10] it was 0.857 (inactive).
Regarding `COc1ccc([Si](C)(C)[C@H]2[C@H](CC(=O)N3Cc4ccccc4C[C@H]3CO)O[C@@]3(C(=O)N(C)c4ccccc43)[C@@H]2C)cc1`, the z-score in test [1] is -0.962; in test [2], 1.43; in test [3], -1.42; in test [4], -2.67; in test [5], -4.05; in test [6], -0.592. In addition, the z-score in test [7] is -0.0846 (inactive); in test [8], -1.1; in [9], -0.748; in test [10], -0.299 (inactive).
With `COCCOC(=O)N1C(=O)[C@@]2(c3cc(C#CCC(C(=O)OC)C(=O)OC)ccc31)[C@H](c1ccc(O)cc1)N1[C@H](c3ccccc3)[C@H](c3ccccc3)OC(=O)[C@H]1[C@@H]2C(=O)Nc1nc2ccccc2s1`, the z-score is -0.451 in [1]; 0.982 in [2]; -0.0867 in [3]; 0.121 in [4]; -0.6 in test [5]; -1.18 in test [6]. Besides, the z-score is -1.98 (inactive) in [7], -0.164 in [8], 0.0358 in test [9] and 0.066 (inactive) in [10].
On to `COCCOC(=O)N1C(=O)[C@@]2(c3cc(C#CC4(O)CCCCCC4)ccc31)[C@H](c1ccc(O)cc1)N1[C@H](c3ccccc3)[C@H](c3ccccc3)OC(=O)[C@H]1[C@@H]2C(=O)N1CCCCCCC1`, for which the z-score was 0.717 in [1]; -0.854 in [2]; 0.98 in [3]; -0.615 in test [4]; -1.83 in [5]; -0.442 in [6]. Besides, the z-score in [7] is -0.943 (inactive); in test [8], -1.01; in [9], 0.0446; in test [10], -0.178 (inactive).
For `CN1C(=O)C2C(C1=O)C1C=C(c3ccc(CO)cc3)C2C(C2CC2)N1C` (stereo not given), the z-score in test [1] was 0.632; in [2], 1.29; in [3], -0.799; in test [4], 0.535; in test [5], -0.594; in test [6], 0.399. Moreover, the z-score is -0.768 (inactive) in test [7], 0.178 in test [8], -0.0509 in test [9] and -0.694 (inactive) in [10].
On to `C=CCN1C(=O)[C@@]2(O[C@@H](CCn3cc([C@H](O)c4ccccc4)nn3)[C@H]([Si](C)(C)c3ccc(OC)cc3)[C@H]2C)c2cc(N3C(=O)c4cccc5cccc3c45)ccc21`, for which the z-score in [1] was 0.248; in [2], -0.0484; in [3] it was -1.93; in test [4], -1.87; in test [5] it was -4.04; in test [6] it was 0.319. Moreover, the z-score was -0.127 (inactive) in test [7], -0.929 in [8], -1.37 in [9] and -1.94 (inactive) in [10].
For `C=CCNC(=O)[C@@H]1[C@H]2C(=O)O[C@H](c3ccccc3)[C@H](c3ccccc3)N2[C@H](c2ccc(OCCO)cc2)[C@@]12C(=O)Nc1ccc(C#CC3(O)CCCCCC3)cc12`, the z-score is -0.134 in test [1]; 1.84 in test [2]; -1.39 in [3]; -1.29 in [4]; -2.43 in test [5]; -1.16 in test [6]. Also, the z-score in test [7] was -0.848 (inactive); in [8] it was -0.862; in test [9] it was -0.962; in test [10] it was 0.355 (inactive).
Take `CO[C@H]1O[C@H](CO)[C@@H](OC(=O)Nc2ccccc2-c2ccccc2)[C@H](OC(=O)Nc2ccccc2)[C@H]1OC(=O)Nc1ccccc1`: the z-score in test [1] was -1.66; in [2], 1.29; in [3] it was -1.74; in [4], -2.76; in test [5] it was -3.36; in [6], -0.216. Besides, the z-score was 0.877 (inactive) in test [7], -0.747 in test [8], -0.558 in [9] and -3.34 (inactive) in [10].
On to `C=CC1c2cc(O)c(OC)cc2CCN1C` (stereo not given), for which the z-score in test [1] was -1.24; in [2], 0.281; in test [3] it was 0.0372; in test [4], 0.121; in test [5], 0.212; in test [6] it was -1.17. The z-score in test [7] was -0.82 (inactive); in test [8] it was 0.222; in test [9], -0.67; in test [10] it was -0.535 (inactive).
Regarding `CN(C)CCCC[C@@H]1NC(=O)[C@H]2C[C@@H](C(=O)O)[C@@H](c3ccc(O)cc3)N2C1=O`, the z-score in test [1] is 0.151; in test [2] it was 1.73; in test [3] it was 0.326; in test [4], -1.24; in [5] it was -0.817; in test [6], -0.0533. The z-score in [7] was 0.419 (inactive); in test [8] it was -0.693; in test [9], 0.38; in [10] it was -0.569 (inactive).
As for `CCCCC(O)C1C=CC2C(=O)N(c3ccccc3)C(=O)C2N1Nc1ccccc1` (stereo not given), the z-score was 0.645 in [1]; -1.91 in [2]; -0.371 in test [3]; 0.225 in test [4]; -0.374 in test [5]; -1.43 in test [6]. Moreover, the z-score is 0.466 (inactive) in [7], -0.241 in test [8], 0.0498 in [9] and 0.134 (inactive) in [10].
As for `CCC(CC)C(O)C1C=CC2C(=O)N(c3ccccc3)C(=O)C2N1Nc1ccccc1F` (stereo not given), the z-score in [1] is 0.21; in test [2], 0.561; in test [3] it was 1.09; in [4], 1.38; in [5] it was 0.523; in test [6], 0.387. Also, the z-score is -0.147 (inactive) in [7], -0.231 in test [8], -0.817 in test [9] and 0.0513 (inactive) in test [10].
Turning to `CCCCCC1=C2CNC(CC(C)C)(C(=O)OC)C=C2C(C)C1=O` (stereo not given), the z-score in [1] was -0.659; in test [2] it was -0.707; in test [3] it was 0.468; in test [4], -0.227; in test [5] it was -1.12; in test [6], 0.745. The z-score is -1.21 (inactive) in test [7], -0.324 in test [8], -1.53 in [9] and -0.683 (inactive) in test [10].
